Key:
Assay in all cases: DAPPL (digital affinity profiling via proximity ligation, sequencing); 10 mM Tris-HCl pH 7.5, 50 mM NaCl, 1 mM DTT, 4% glycerol, room temperature, 30 min; GST-TFs on glutathione beads, 16-mer random dsDNA library, 0.1% formaldehyde crosslink after washing; high values mean tight binding
Settings in all cases: protein: recombinant; tags: N-terminal GST; dsDNA, one strand shown
ELK1 = molecular target: T1, ELK1 (Homo sapiens, UniProt P19419 1-428)
T1 sequence: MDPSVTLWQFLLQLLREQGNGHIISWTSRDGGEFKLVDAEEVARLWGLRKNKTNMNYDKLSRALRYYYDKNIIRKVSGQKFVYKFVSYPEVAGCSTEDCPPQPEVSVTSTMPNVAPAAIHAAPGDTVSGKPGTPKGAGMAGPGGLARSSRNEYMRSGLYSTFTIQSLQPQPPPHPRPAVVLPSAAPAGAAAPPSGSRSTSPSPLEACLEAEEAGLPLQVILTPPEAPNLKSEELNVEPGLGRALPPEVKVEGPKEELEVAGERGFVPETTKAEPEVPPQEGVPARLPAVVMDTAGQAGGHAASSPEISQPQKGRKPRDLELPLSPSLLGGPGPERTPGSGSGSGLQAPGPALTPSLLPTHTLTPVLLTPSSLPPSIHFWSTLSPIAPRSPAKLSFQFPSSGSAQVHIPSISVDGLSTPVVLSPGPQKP
Method in brief: (§1)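 Beads coated with glutathione captured GST-fused human transcription factors that had been expressed in yeast, and the factors were then given DNA barcodes and pooled with a tag-only sample. The pools were incubated with 200 nmole of a random double-stranded 16-mer DNA library in Tris/NaCl/DTT/glycerol buffer for 30 min at room temperature, washed, crosslinked with 0.1% formaldehyde and proximity-ligated with BsaI/T4 ligase at 37 °C for 1 h. PCR amplification and Illumina NextSeq500 sequencing came last. Binding signal is each hexamer's read frequency for a factor divided by its frequency for the tag-only sample.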

GABPA = molecular target: T2, GABPA (Homo sapiens, UniProt Q06546 1-454)
T2 sequence: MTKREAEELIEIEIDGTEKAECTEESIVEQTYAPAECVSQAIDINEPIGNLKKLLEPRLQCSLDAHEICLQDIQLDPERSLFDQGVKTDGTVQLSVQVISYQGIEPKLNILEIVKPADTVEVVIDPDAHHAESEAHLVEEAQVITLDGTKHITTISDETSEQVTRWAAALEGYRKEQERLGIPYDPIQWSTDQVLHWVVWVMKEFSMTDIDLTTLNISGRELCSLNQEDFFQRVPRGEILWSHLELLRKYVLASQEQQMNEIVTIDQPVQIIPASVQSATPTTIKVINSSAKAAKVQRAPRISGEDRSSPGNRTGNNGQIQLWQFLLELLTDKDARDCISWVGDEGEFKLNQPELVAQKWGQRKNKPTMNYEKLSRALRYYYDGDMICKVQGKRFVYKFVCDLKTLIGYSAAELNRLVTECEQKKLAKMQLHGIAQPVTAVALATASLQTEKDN
Method in brief: as §1

EHF = molecular target: T3, EHF (Homo sapiens, UniProt Q9NZC4 1-300)
T3 sequence: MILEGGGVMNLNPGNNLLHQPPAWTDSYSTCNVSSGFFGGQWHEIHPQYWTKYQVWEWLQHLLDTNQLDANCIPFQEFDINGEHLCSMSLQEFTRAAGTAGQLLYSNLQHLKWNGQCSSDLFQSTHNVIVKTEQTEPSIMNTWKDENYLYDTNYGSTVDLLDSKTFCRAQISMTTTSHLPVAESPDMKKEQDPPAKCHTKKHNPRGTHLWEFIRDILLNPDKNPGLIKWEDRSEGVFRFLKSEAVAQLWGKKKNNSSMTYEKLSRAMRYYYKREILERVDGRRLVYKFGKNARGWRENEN
Method in brief: as §1

ELK3 = molecular target: T4, ELK3 (Homo sapiens, UniProt P41970 1-407)
T4 sequence: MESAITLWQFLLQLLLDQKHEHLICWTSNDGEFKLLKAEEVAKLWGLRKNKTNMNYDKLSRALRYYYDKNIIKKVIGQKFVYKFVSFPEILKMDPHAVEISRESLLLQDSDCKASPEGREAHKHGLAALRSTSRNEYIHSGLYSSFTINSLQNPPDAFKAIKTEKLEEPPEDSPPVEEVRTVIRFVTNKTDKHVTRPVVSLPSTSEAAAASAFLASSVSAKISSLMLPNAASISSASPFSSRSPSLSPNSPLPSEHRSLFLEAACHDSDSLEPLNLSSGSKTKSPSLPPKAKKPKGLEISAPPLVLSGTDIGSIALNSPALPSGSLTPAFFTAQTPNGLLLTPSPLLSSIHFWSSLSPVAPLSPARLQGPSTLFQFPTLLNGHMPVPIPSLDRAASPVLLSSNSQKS
Method in brief: as §1

ETV5 = ETV5 (Homo sapiens, UniProt P41161 1-510)
Sequence of ETV5 (P41161 whole entry): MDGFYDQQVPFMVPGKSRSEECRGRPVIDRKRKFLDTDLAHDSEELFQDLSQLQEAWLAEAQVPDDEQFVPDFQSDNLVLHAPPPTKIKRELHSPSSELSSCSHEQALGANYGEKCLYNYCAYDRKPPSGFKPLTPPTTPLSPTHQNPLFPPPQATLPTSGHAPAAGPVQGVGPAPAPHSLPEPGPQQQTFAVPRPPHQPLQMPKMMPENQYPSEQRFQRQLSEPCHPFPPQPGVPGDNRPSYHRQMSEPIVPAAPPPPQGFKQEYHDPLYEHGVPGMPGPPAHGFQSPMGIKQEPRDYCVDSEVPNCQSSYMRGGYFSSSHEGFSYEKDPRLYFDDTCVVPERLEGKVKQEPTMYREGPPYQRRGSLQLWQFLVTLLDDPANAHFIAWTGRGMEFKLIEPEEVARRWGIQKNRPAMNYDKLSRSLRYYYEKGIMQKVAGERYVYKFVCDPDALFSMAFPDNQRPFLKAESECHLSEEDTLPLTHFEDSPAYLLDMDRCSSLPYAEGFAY
Method in brief: as §1

SPIC = molecular target: T5, SPIC (Homo sapiens, UniProt Q8N5J4 1-248)
T5 sequence: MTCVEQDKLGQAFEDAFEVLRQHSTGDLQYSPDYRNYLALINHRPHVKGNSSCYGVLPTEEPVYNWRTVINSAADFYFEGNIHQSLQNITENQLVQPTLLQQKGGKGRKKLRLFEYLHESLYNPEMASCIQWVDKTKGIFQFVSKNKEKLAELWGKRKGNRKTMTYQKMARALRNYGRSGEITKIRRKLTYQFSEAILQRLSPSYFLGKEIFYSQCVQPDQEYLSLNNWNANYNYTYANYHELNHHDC
Method in brief: as §1

ELF3 = molecular target: T6, ELF3 (Homo sapiens, UniProt P78545 1-371)
T6 sequence: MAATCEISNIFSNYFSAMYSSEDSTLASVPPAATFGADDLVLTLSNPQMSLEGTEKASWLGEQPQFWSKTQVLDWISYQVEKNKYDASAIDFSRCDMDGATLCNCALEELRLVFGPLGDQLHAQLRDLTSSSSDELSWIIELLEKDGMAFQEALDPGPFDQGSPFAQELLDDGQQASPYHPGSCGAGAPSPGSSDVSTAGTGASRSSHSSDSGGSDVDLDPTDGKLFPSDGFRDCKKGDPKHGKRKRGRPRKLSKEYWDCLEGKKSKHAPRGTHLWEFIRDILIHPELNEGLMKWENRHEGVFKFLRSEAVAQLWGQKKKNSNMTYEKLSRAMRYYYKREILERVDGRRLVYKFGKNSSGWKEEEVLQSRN
Method in brief: as §1

ERF = molecular target: T7, ERF (Homo sapiens, UniProt P50548 1-548)
T7 sequence: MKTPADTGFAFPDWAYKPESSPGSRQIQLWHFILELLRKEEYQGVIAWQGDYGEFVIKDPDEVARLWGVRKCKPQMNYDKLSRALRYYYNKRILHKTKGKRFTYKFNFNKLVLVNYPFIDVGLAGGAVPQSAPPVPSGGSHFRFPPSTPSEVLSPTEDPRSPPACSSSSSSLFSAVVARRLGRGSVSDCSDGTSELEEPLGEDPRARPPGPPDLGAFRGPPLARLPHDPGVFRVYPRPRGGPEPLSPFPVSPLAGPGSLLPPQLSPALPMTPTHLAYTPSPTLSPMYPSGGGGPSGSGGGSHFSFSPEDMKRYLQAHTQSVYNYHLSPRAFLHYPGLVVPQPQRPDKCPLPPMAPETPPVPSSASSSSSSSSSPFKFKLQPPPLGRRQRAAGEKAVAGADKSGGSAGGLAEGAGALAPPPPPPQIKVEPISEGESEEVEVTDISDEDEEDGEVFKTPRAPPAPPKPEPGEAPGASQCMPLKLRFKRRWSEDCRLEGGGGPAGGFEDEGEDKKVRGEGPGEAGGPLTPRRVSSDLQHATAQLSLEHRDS
Method in brief: as §1

ETS2 = molecular target: T8, ETS2 (Homo sapiens, UniProt P15036 1-469)
T8 sequence: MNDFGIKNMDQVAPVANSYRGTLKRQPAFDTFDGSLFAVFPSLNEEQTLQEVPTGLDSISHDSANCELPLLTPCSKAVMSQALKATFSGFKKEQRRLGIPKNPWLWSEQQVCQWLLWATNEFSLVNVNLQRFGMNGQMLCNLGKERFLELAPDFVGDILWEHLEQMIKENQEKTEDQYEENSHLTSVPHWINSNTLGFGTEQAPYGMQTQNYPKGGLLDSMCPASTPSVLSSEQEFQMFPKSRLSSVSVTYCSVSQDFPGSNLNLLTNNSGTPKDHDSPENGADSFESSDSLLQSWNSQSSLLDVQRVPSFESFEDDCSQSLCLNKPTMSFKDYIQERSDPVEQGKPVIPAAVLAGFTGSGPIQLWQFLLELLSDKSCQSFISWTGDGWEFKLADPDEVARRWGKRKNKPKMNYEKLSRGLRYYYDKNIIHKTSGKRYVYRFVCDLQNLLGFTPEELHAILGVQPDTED
Method in brief: as §1

SPDEF = molecular target: T9, SPDEF (Homo sapiens, UniProt O95238 1-335)
T9 sequence: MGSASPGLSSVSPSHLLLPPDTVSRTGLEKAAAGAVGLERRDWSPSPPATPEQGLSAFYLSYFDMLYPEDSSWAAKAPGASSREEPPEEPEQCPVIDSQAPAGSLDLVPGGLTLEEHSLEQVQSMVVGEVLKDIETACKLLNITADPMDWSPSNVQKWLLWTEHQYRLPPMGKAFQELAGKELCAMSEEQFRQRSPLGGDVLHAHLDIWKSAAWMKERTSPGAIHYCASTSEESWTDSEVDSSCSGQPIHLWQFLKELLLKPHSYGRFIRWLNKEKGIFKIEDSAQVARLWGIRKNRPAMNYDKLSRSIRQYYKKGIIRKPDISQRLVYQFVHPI
Method in brief: as §1

ETV3 = molecular target: T10, ETV3 (Homo sapiens, UniProt P41162-2 1-143)
T10 sequence: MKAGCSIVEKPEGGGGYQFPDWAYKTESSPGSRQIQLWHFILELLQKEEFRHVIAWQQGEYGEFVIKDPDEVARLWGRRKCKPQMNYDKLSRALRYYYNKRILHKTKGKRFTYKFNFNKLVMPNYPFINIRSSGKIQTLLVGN
Method in brief: as §1

ERG = molecular target: T11, ERG (Homo sapiens, UniProt P11308 1-479)
T11 sequence: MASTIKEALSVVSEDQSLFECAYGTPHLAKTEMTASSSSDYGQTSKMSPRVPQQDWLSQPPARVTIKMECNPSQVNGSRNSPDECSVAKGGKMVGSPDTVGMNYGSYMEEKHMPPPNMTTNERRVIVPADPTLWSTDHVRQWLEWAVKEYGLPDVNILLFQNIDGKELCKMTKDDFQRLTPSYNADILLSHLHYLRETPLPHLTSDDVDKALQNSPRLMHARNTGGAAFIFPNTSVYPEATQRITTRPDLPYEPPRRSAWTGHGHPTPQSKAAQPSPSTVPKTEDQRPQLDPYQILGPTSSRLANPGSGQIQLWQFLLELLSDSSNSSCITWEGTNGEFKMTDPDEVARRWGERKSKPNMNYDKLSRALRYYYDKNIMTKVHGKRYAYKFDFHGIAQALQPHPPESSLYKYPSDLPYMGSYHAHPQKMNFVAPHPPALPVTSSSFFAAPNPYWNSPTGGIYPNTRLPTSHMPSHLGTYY
Method in brief: as §1

SPIB = SPIB (Homo sapiens, UniProt Q01892 1-262)
Sequence of SPIB (Q01892 whole entry): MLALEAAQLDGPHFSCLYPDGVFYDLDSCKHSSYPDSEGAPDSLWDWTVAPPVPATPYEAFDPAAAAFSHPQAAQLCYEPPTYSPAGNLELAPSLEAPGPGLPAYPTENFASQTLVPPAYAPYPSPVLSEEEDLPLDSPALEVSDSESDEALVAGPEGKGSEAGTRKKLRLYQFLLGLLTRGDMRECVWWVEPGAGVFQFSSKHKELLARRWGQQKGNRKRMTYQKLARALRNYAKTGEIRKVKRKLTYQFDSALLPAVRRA
Method in brief: as §1

ETV1 = ETV1 (Homo sapiens, UniProt P50549 1-477)
Sequence of ETV1 (P50549 whole entry): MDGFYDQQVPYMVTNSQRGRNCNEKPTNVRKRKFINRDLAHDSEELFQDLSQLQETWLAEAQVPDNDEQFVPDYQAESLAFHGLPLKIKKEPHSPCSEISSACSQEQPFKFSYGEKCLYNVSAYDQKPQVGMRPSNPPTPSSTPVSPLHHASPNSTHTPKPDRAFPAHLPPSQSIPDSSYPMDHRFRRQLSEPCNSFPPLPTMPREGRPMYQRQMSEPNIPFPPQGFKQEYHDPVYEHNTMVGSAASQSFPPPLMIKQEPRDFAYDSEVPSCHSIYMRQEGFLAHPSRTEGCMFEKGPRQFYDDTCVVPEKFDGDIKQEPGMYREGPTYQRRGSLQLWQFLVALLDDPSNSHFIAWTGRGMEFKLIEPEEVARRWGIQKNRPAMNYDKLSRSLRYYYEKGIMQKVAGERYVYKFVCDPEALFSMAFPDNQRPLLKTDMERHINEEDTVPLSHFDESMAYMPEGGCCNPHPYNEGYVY
Method in brief: as §1

ETV7 = molecular target: T12, ETV7 (Homo sapiens, UniProt Q9Y603 1-341)
T12 sequence: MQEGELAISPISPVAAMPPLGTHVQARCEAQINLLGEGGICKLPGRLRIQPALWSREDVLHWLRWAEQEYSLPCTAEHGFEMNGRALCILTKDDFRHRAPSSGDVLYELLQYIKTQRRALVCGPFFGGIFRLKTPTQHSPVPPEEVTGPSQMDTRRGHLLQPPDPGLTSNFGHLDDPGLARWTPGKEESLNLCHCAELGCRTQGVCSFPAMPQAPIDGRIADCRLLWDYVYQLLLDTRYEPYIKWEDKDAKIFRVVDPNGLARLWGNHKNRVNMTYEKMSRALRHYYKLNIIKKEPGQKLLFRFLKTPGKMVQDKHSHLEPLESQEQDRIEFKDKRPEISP
Method in brief: as §1

ETV6 = ETV6 (Homo sapiens, UniProt P41212 1-452)
Sequence of ETV6 (P41212 whole entry): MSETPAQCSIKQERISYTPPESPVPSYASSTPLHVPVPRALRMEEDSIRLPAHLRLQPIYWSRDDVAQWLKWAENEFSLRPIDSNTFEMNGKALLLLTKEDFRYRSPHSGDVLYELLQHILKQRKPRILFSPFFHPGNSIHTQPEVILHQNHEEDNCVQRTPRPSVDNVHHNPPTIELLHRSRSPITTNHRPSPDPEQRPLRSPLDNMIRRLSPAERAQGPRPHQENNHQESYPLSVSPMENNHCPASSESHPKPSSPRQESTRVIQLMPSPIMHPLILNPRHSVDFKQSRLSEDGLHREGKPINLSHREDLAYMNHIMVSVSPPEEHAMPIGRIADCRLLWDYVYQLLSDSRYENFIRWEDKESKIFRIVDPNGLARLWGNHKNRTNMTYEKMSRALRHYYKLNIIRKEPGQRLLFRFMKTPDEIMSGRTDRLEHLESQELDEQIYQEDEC
Method in brief: as §1

Row | Sequence | binding signal (ELK1) | binding signal (GABPA) | binding signal (EHF) | binding signal (ELK3) | binding signal (ETV5) | binding signal (SPIC) | binding signal (ELF3) | binding signal (ERF) | binding signal (ETS2) | binding signal (SPDEF) | binding signal (ETV3) | binding signal (ERG) | binding signal (SPIB) | binding signal (ETV1) | binding signal (ETV7) | binding signal (ETV6)
1 | TATGAG | 1.02 fold enrichment (6-mer frequency, TF over GST control) | 1.03 fold enrichment (6-mer frequency, TF over GST control) | 1.04 fold enrichment (6-mer frequency, TF over GST control) | 1.02 fold enrichment (6-mer frequency, TF over GST control) | 1.02 fold enrichment (6-mer frequency, TF over GST control) | 1.16 fold enrichment (6-mer frequency, TF over GST control) | 1.08 fold enrichment (6-mer frequency, TF over GST control) | 1.1 fold enrichment (6-mer frequency, TF over GST control) | 1 fold enrichment (6-mer frequency, TF over GST control) | 1.01 fold enrichment (6-mer frequency, TF over GST control) | 1.09 fold enrichment (6-mer frequency, TF over GST control) |  |  |  |  | 
2 | GCCGGA | 1.17 fold enrichment (6-mer frequency, TF over GST control) |  | 1.08 fold enrichment (6-mer frequency, TF over GST control) | 1.11 fold enrichment (6-mer frequency, TF over GST control) | 1.16 fold enrichment (6-mer frequency, TF over GST control) |  | 1.05 fold enrichment (6-mer frequency, TF over GST control) |  | 1.01 fold enrichment (6-mer frequency, TF over GST control) | 1.37 fold enrichment (6-mer frequency, TF over GST control) | 1.1 fold enrichment (6-mer frequency, TF over GST control) | 1.27 fold enrichment (6-mer frequency, TF over GST control) | 1.01 fold enrichment (6-mer frequency, TF over GST control) | 1.07 fold enrichment (6-mer frequency, TF over GST control) | 1 fold enrichment (6-mer frequency, TF over GST control) | 1.07 fold enrichment (6-mer frequency, TF over GST control)

Reference: article PMC7862700, “An all-to-all approach to the identification of sequence-specific readers for epigenetic DNA modifications on cytosine”
